Many of the other results were omitted from the sample, so hits are more common in it than they were.
PD-1 reverse act: activators reversing PD-1 mediated T-cell inhibition, primary screen, luminescence, primary human CD4 T cells, PD-L1 beads | activation, % (concentration not given with the values) | 29,000 tested, under 10 active | CellTiter-Glo 96 h; call rule not given here
NOMO-1 viab: NOMO-1 AML cell viability reduction, primary screen, STK33 inhibitor project, CellTiter-Glo luminescence | NOMO-1 AML viability, 72 h | inhibition, % (no concentration beside the values) | 7.5% of 37,000 active | AID 2330, 2010; in the data active means inhibition above about 80%; inconclusive means no clear call, values can overlap the other calls
STK33 kin inh: STK33 kinase inhibitors, primary screen, biochemical, luminescence, ADP-Glo, MBP substrate. Serine/threonine-protein kinase 33 (Homo sapiens), Q9BYT3. inhibition, % at 12.5 µM. 0.44% of 27,000 active. AID 2322, 2010; in the data active means inhibition above about 20%; inconclusive means no clear call, values can overlap the other calls
Target sequence (Q9BYT3 whole entry, looked up): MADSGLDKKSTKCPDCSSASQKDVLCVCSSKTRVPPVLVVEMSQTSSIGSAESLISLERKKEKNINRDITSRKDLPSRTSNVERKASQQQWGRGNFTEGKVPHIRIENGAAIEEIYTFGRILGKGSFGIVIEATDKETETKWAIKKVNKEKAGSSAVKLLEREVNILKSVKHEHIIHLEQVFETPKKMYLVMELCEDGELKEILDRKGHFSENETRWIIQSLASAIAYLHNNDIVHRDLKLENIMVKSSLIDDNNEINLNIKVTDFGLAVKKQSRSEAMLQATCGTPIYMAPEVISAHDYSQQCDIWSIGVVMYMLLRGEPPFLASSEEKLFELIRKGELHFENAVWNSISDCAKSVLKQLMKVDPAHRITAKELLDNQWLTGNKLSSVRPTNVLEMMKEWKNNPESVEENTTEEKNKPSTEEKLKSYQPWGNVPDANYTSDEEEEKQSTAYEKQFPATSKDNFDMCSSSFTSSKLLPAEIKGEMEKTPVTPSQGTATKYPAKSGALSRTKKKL
Large screens that a line does not name were inactive.

Cc1ccc(S(=O)(=O)Nc2ccc3c(c2)C(=O)N([C@@H](C)CO)C[C@@H](C)[C@H](CN(C)Cc2ccc(Cl)c(Cl)c2)O3)cc1	NOMO-1 viab 89 (no result: STK33 kin inh)
Cc1nn(Cc2cccc(Oc3ccccc3)c2)c(C)c1NC(=O)c1nc2ncccn2n1	none
COc1ccccc1-c1cc(=O)c2ccccc2o1	none
CNC(=O)N(Cc1cccnc1)Cc1ccccc1Cl	none (no result: STK33 kin inh)
COc1cc(OC)cc(-c2nnc(SCC(=O)NC3CC4CCC3C4)o2)c1 (stereo unspecified)	none
S=C(NC1CCCCC1)C12CCC3CC(CC(C3)C1)C2	none (no result: STK33 kin inh)
CCOC(=O)c1c(NC(=O)CN2CCOCC2)sc(C(C)=O)c1C	none (no result: PD-1 reverse act)
COc1ccc(NC(=O)Nc2ccc3c(c2)C(=O)N([C@H](C)CO)C[C@H](C)[C@H](CN(C)Cc2ccc4c(c2)OCO4)O3)cc1	NOMO-1 viab 97 (no result: PD-1 reverse act, STK33 kin inh)
N#Cc1c(C(F)(F)F)cc(-c2ccc(Br)cc2)nc1SCCC(=O)O	none
C[C@H]1CN([C@@H](C)CO)C(=O)Cc2cc(NC(=O)Nc3ccc(C(F)(F)F)cc3)ccc2O[C@H]1CN(C)Cc1ccc(C(=O)Nc2ccccc2N)cc1	NOMO-1 viab 127 (no result: STK33 kin inh)
C[C@H](CO)N1C[C@H](C)[C@H](CN(C)Cc2ccc(C(=O)Nc3ccccc3N)cc2)Oc2ccc(NC(=O)Nc3ccc(C(F)(F)F)cc3)cc2C1=O	none (no result: STK33 kin inh)
CC(C)NC(=O)Nc1ccc2c(c1)C(=O)N([C@H](C)CO)C[C@H](C)[C@H](CN(C)Cc1ccc3c(c1)OCO3)O2	NOMO-1 viab 93 (no result: PD-1 reverse act, STK33 kin inh)
O=C(CCCN1C(=O)c2ccccc2C1=O)Nc1ccccc1Cl	none (no result: PD-1 reverse act)
COc1ccc(C(=O)n2nc(-c3ccc(Cl)cc3)nc2NCc2ccco2)cc1OC	none (no result: PD-1 reverse act)
Cc1ccnc(NC(c2cccc(Cl)c2)c2ccc3ccc(C)nc3c2O)c1 (stereo unspecified)	NOMO-1 viab 118 (no result: PD-1 reverse act)
O=C1O[C@@H](c2ccccc2)[C@@H](c2ccccc2)N2[C@@H](c3ccc(OCCO)cc3)[C@]3(C(=O)Nc4ccc(C#CC5(O)CCCCCC5)cc43)[C@@H](C(=O)NC[C@H](O)c3ccccc3)[C@H]12	none (no result: PD-1 reverse act, NOMO-1 viab)
COc1cc([N+](=O)[O-])ccc1NC(=O)COc1ccc2ccccc2c1	none
COc1ccc(CN(C)C[C@H]2Oc3ccc(NC(=O)Nc4ccc(C(F)(F)F)cc4)cc3CC(=O)N([C@@H](C)CO)C[C@@H]2C)cc1	none (no result: PD-1 reverse act)
C[C@H](CO)N1C[C@H](C)[C@H](CN(C)Cc2ccc(Oc3ccccc3)cc2)Oc2ccc(NS(=O)(=O)c3ccccc3)cc2CC1=O	NOMO-1 viab 96
COc1cc(S(=O)(=O)n2nnc3ccccc32)c(OC)cc1Cl	none
C[C@H]1CN([C@@H](C)CO)C(=O)Cc2cc(NC(=O)CCC(F)(F)F)ccc2O[C@H]1CN(C)Cc1ccc(Cl)c(Cl)c1	none (no result: PD-1 reverse act)
C[C@H]1CN([C@@H](C)CO)C(=O)Cc2cc(NC(=O)Nc3ccccc3)ccc2O[C@@H]1CN(C)Cc1ccc(C(F)(F)F)cc1	none
CS(=O)c1sc(C(=O)OCc2ccccc2)c2c1C(=O)CC(C)(C)C2 (stereo unspecified)	NOMO-1 viab 116 (no result: STK33 kin inh)
COc1ccc(-n2c(SCC(=O)N3CCOCC3)nnc2-c2ccccc2)cc1	none
COc1ccc(OC)c(NC(=O)CC2NCCNC2=O)c1 (stereo unspecified)	none
O=C(CN1CCOCC1)Nc1ccccc1[N+](=O)[O-]	none (no result: PD-1 reverse act)
C[C@@H]1CN([C@H](C)CO)C(=O)Cc2cc(NS(=O)(=O)c3ccccc3)ccc2O[C@@H]1CN(C)Cc1ccc(C(F)(F)F)cc1	NOMO-1 viab inconclusive
CC1CCN(CC(O)COc2c(F)cc(Br)cc2F)CC1 (stereo unspecified)	none (no result: STK33 kin inh)
C[C@H]1CN([C@@H](C)CO)C(=O)Cc2cc(NC(=O)C3CC3)ccc2O[C@@H]1CN(C)Cc1ccc(C(=O)Nc2ccccc2N)cc1	none (no result: STK33 kin inh)
COc1ccc(C)cc1NC(=O)CN1C(=O)c2cccc3cccc1c23	none (no result: PD-1 reverse act)
C[C@@H]1CN([C@H](C)CO)C(=O)Cc2cc(NC(=O)NC3CCCCC3)ccc2O[C@@H]1CN(C)Cc1ccc(C(F)(F)F)cc1	NOMO-1 viab 109
COc1ccccc1-c1cc(C(F)(F)F)nc(S(=O)(=O)CCCC(=O)N2CCOCC2)n1	NOMO-1 viab 136
COc1ccc(-n2c(SCC(=O)N(c3ccccc3)c3ccccc3)nc3ccccc3c2=O)cc1	none
Cc1ccnc(N=Cc2c(C)[nH]n(-c3ccccc3)c2=O)c1	none (no result: STK33 kin inh)
Cc1cccc(NC(c2ccccc2[N+](=O)[O-])c2ccc3ccc(C)nc3c2O)n1 (stereo unspecified)	NOMO-1 viab 121
Oc1ccccc1CNCc1ccccn1	NOMO-1 viab 115 (no result: STK33 kin inh)
O=C(O)CCCC(=O)Nc1cc(C(=O)O)ccc1Cl	none (no result: PD-1 reverse act)
C[C@@H]1CN([C@@H](C)CO)C(=O)c2cc(NS(=O)(=O)c3ccc(F)cc3)ccc2O[C@H]1CN(C)Cc1ccc(Oc2ccccc2)cc1	NOMO-1 viab 98
CC1CCC/C=C2\C(=O)C=CC3OC(/C=C/C=C/C=C/C(=O)O)=C(C(=O)O1)C23 (stereo unspecified)	NOMO-1 viab 122
COc1ccccc1CC(=O)Nc1ccc(-c2noc(-c3ccccc3C)n2)cc1	none
CCCOc1ccc(C2C(C(=O)Nc3ccccc3OC)=C(C)Nc3ncnn32)cc1OC (stereo unspecified)	none
C[C@@H]1CN([C@H](C)CO)C(=O)c2cccc(NC(=O)c3nc4ccccc4s3)c2O[C@H]1CN(C)Cc1ccc(C(=O)O)cc1	none (no result: STK33 kin inh)
C[C@@H]1CN([C@H](C)CO)C(=O)Cc2cc(NS(C)(=O)=O)ccc2O[C@H]1CN(C)Cc1ccc(C(=O)Nc2ccccc2N)cc1	none (no result: STK33 kin inh)
C[C@@H]1CN([C@@H](C)CO)C(=O)c2cccc(NC(=O)Nc3ccc(C(F)(F)F)cc3)c2O[C@H]1CN(C)C(=O)Nc1ccc2c(c1)OCO2	NOMO-1 viab 89 (no result: PD-1 reverse act, STK33 kin inh)
Cc1cc(C)c(S(=O)(=O)NCC(=O)Nc2ccc(C(C)C)cc2)c(C)c1	NOMO-1 viab 95
CCC1=Nc2ccc(Br)cc2C(c2ccccc2)N1CC(=O)NN (stereo unspecified)	none (no result: STK33 kin inh)
C[C@@H]1CN([C@H](C)CO)C(=O)Cc2cc(NS(=O)(=O)c3ccc(Cl)cc3)ccc2O[C@H]1CN(C)Cc1ccccc1	none (no result: PD-1 reverse act)
O=c1c2ccccc2c(C=Nc2cccc(C(F)(F)F)c2)c(O)n1-c1ccccc1	NOMO-1 viab 106 (no result: STK33 kin inh)
O=S(=O)(c1ccc(Br)cc1)c1nc(-c2ccc(F)cc2)oc1NCc1cccnc1	none
C[C@@H]1CN([C@@H](C)CO)C(=O)c2cc(NS(=O)(=O)c3ccc(Cl)cc3)ccc2O[C@H]1CN(C)Cc1ccc(Oc2ccccc2)cc1	NOMO-1 viab 109 (no result: STK33 kin inh)
COc1ccc(-c2nnc(SCC(=O)c3ccc(Cl)cc3)n2-c2ccc(C)cc2)cc1OC	none
C[C@@H]1CN([C@@H](C)CO)C(=O)Cc2cc(NC(=O)Nc3ccc(C(F)(F)F)cc3)ccc2O[C@@H]1CN(C)Cc1ccc(C(=O)O)cc1	none
Cc1ccc(C(=O)CSc2nc(C)nc3sc4c(c23)CCCC4)cc1	none
Cc1ccc(S(=O)(=O)Nc2ccc3c(c2)CC(=O)N([C@H](C)CO)C[C@@H](C)[C@H](CN(C)Cc2ccc(C(=O)Nc4ccccc4N)cc2)O3)cc1	none (no result: STK33 kin inh)
C=CCN1CCc2c(cc(O)c(O)c2Br)[C@@H](c2ccccc2)C1	NOMO-1 viab 109 (no result: PD-1 reverse act)
CC(=O)OC(C)(C)/C=C/C(=O)[C@](C)(O)[C@H]1C(O)C[C@@]2(C)[C@@H]3CC=C4[C@@H](C=C(O[C@@H]5O[C@H](CO)[C@@H](O)[C@H](O)[C@H]5O)C(=O)C4(C)C)[C@]3(C)C(=O)C[C@]12C (stereo partly specified)	NOMO-1 viab 117
C[C@H]1CN([C@@H](C)CO)C(=O)c2cccc(NC(=O)NC3CCCCC3)c2O[C@H]1CN(C)Cc1ccc(C(=O)Nc2ccccc2N)cc1	NOMO-1 viab 129 (no result: STK33 kin inh)
C[C@@H]1CN([C@H](C)CO)C(=O)c2cc(NC(=O)Nc3ccc(F)cc3)ccc2O[C@H]1CN(C)Cc1ccc2c(c1)OCO2	none
C[C@@H]1CN([C@H](C)CO)C(=O)c2cc(NC(=O)Nc3ccc(C(F)(F)F)cc3)ccc2O[C@@H]1CN(C)CC1CC1	none (no result: PD-1 reverse act, STK33 kin inh)
Cc1nnc(SCC(=O)Nc2c(C)n(C)n(-c3ccccc3)c2=O)s1	none
CC(=O)Nc1nonc1-c1nc2ccccc2n1Cc1ccc(Cl)cc1Cl	NOMO-1 viab inconclusive

From PubChem BioAssay
